The assay can be described thus: NCI Yeast Anticancer Drug Screen. Data for the mgt1 strain (AID 153). Particulars: S. cerevisiae mgt1 mutant growth inhibition, stronger effect = higher value. How it is done: Growth inhibition of yeast strains with defined genetic alterations is measured as a screen for potential anti-cancer activity. Selected strains with alterations in DNA damage repair or cell cycle control were exposed to compounds and growth inhibition was measured relative to vehicle treated controls. The strain used in this assay is mgt1

These results are taken from PubChem BioAssay (NCI).

About 79,000 compounds went through this panel and 15% of them were active in at least one assay; those are over-represented in the sample as a whole. Values without a mark were called inactive. Calls of active or inactive are those of the source. Rule as the data show it: active = growth inhibition above about 70%; inactive = the rest.

Take `COc1ccc2c(c1)n([O-])c1ccccc1[n+]2=O`: the growth inhibition was -1% (at 1.2 µM); 2% (at 3.7 µM); 9% (at 11.0 µM); 33% (at 33.0 µM); 88% (active) (at 100.0 µM).
Regarding `Cc1cc(C(C)(C)CC(C)(C)C)ccc1O`, the growth inhibition was -52% (at 1.2 µM); -66% (at 3.7 µM); -37% (at 11.0 µM); 98% (active) (at 33.0 µM); 99% (active) (at 100.0 µM).
For the molecule `O=c1ccc(=O)n(-c2ccccc2)[nH]1`, the growth inhibition was 0% (at 1.2 µM); 19% (at 3.7 µM); 35% (at 11.0 µM); 70% (active) (at 33.0 µM); 97% (active) (at 100.0 µM).
On to `Nc1ncnc2c1ncn2C1OC(CO)CC1O` (stereo not given), for which the growth inhibition by setting is: (at 1.2 µM) -37%; (at 3.7 µM) -3%; (at 11.0 µM) 10%; (at 33.0 µM) 62%; (at 100.0 µM) 89% (active).
For the molecule `CCN(CC)Cc1cc(Nc2c3ccccc3nc3c2[nH]c2ccccc23)cc(CN(CC)CC)c1O`, the growth inhibition runs as follows: (at 1.2 µM) -3%; (at 3.7 µM) -3%; (at 11.0 µM) -3%; (at 33.0 µM) -16%; (at 100.0 µM) 1%.
With `COc1oc(C(=O)NC2CCCCC2)c(-c2ccc(Cl)cc2)c1S(=O)(=O)c1ccccc1`, the growth inhibition is -21% (at 1.2 µM); -17% (at 3.7 µM); 60% (at 11.0 µM); 89% (active) (at 33.0 µM); 86% (active) (at 100.0 µM).
The corresponding values for `CC(C)(C)C1=CC(=CC=C2C=CN(CCCCCCCCCCCO)C=C2)C=C(C(C)(C)C)C1=O` are -4%, -4%, 99% (active), 100% (active) and 99% (active).
Consider `CCOC(=O)[C@H]1Nc2ccc(OC)cc2C2c3ccccc3CC21` (stereo not given in full), for which the growth inhibition (at 1.2 µM) was -40%; the growth inhibition (at 3.7 µM) is -46%; the growth inhibition (at 11.0 µM) is -46%; the growth inhibition (at 33.0 µM) was 28%; the growth inhibition (at 100.0 µM) is 83% (active).
